High-throughput results from PubChem.
Cruzain inh noDet: blocks cruzain activity in detergent-free assay. 2.3% of 200,000 active. P25779. Potency, µM, for inactives: max response, negative = inhibition, usual class: inhibitors. purified cruzain, Z-FR-AMC fluorescence, no detergent;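 further: plate controls were enzyme without inhibitor for no effect and buffer without enzyme for full effect; nearly all actives have a fitted effect of over 40% in size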
Target sequence (P25779 123-467 limits assumed): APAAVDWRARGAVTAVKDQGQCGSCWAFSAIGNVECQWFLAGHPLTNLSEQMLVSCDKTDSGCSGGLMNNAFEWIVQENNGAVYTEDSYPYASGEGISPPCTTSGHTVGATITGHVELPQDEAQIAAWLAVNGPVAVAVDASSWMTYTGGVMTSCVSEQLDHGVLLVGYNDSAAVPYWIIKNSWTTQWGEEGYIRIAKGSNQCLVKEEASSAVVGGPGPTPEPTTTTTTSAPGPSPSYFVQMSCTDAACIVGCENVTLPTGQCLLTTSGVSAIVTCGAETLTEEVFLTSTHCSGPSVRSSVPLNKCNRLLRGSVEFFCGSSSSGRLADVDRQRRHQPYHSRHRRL
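Detergent-free condition (0.00005% Triton X-100) in acetate buffer pH 5.5 with DTT. 1.5 nM enzyme and compound were pre-mixed 15 min, then 2 uM Z-FR-AMC substrate added; reaction progress from fluorescence change between first and third reads (60 s).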
Cruzain inh Det: cruzain (T. cruzi) inhibition with detergent | P25779 | purified cruzain, Z-FR-AMC fluorescence, 0.01% Triton | Potency, µM, for the others: max response, negative = inhibition, actives largely listed as inhibitors | 0.43% of 200,000 active | AID 1478;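 further: plate controls were neutral wells for no effect and buffer without enzyme for full effect; nearly all actives have a fitted effect of over 40% in size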
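Z-FR-AMC hydrolysis (2 uM substrate) by cruzain (1.5 nM) monitored kinetically at ex 360/em 450 nm after 15 min room-temperature compound exposure; 0.01% Triton X-100, pH 5.5, 5 mM DTT.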
FBPA Giardia inh: inhibitors of Giardia lamblia fructose-1,6-bisphosphate aldolase; AID 2451; Potency, µM (highest dose often 59.6 µM), without a hit: at the highest dose activity, negative = inhibition, usual class: inhibitors; purified Giardia FBPA; 0.71% of 290,000 active; A8B2U2; further: nearly all actives have a fitted effect of over 55% in size
Target sequence (A8B2U2 whole entry, looked up): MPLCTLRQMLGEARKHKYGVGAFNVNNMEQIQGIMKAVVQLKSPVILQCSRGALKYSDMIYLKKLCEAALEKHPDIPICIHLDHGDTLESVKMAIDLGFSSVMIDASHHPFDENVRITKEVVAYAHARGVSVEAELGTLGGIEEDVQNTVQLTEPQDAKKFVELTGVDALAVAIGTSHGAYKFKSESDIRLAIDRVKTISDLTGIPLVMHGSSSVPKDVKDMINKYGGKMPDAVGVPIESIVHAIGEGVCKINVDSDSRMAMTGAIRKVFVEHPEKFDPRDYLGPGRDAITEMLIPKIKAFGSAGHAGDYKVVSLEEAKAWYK
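40 nM FBPA preincubated 10 min at RT with compound (up to 57.5 uM final), then substrate plus GAPDH/TPI/NAD/arsenate coupling and diaphorase/resazurin added. Fluorescence read after 20 min at RT, 525/598 nm.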
An asterisk follows results filed as active; ? = inconclusive; nt = no result shown; [ ] = remark or other dose. The entries come from a sample that favours hits as a whole. The call rests on the fitted dose curve; in most records, active means well fitted curve in the direction sought with a large enough effect; inconclusive means small, poorly fitted or top-dose-only effect, or another doubt; inactive means no such curve, though single readings can be large; an effect the other way counts as inactive or inconclusive. Unless noted, on the % scale 0 is the no-effect control and ±100 the full control effect; potency means the concentration at half of the fitted maximal effect.

SMILES	Cruzain inh noDet	Cruzain inh Det	FBPA Giardia inh
O=C(COc1ccc(Cl)cc1)N1CCCC1	-15%	-3%	-1%
COc1ccc(N=C2C(=Nc3ccc(OC)cc3)N(c3ccc(N(C)C)cc3)C(=S)N2c2ccc(OC)cc2)cc1	7.9µM*	-5%	-8%
COc1ccc(NC(=O)Cn2c(=O)ccc3cc(S(=O)(=O)N4CCCC4)ccc32)cc1Cl	10%	-1%	nt
C=C1CCC(O)C/C1=C\C=C1/CCCC2(C)C1CCC2C(C)CCCC(C)C (stereo not given)	?	-9%	-4%
Clc1ccc(-c2nnc(SCc3nc4ccccc4[nH]3)o2)c(Cl)c1	3%	6.3µM*	3%
COC(=O)CSc1nnc([C@H](Cc2ccccc2)NC(=O)OC(C)(C)C)o1	4%	0%	-3%
O=C(Nc1cccc(C(=O)N2CCN(c3cccc(Cl)c3)CC2)c1)c1nsc2ccccc12	?	-1%	nt
Cc1ccc2nc(-c3ccc(N)cc3)sc2c1S(=O)(=O)O	20µM*	35µM*	nt
COc1ccc(CCNc2ncnc3c2c(-c2ccccc2)cn3-c2cccc(Cl)c2)cc1OC	?	0%	nt
CCCC/C=C/[C@H](C)[C@@](C)(COC(=O)c1ccc(Br)cc1)Cc1ccccc1	nt	nt	4%
Cc1nnc(N/N=C/c2cc([N+](=O)[O-])c(N3CCC(C)CC3)cc2N2CCC(C)CC2)n1N	14%	-7%	10µM*
O=C(NC1CCCC1)c1ccc(CSc2nc3ccncc3n2Cc2ccccc2F)cc1	3%	-7%	nt
CNC(=S)N1N=C(c2ccc(C)cc2)CC1c1ccc(Cl)cc1 (stereo not given)	-30%	-8%	-2%
O[C@@H]([C@H](O)[C@@H](O)CBr)[C@@H](O)CBr	-4%	2%	nt
O=C(Nc1ccc(Cl)c(Cl)c1)C1CC(=O)N(c2ccc(Br)cc2)C1 (stereo not given)	20µM*	-9%	-2%
CC(C)CO/N=C1/C[C@@H](O)[C@@H](O)[C@@H]2[C@@H]3C(=O)N(c4cccc(Oc5ccccc5)c4)C(=O)[C@H]3CC[C@H]12	nt	nt	1%[12.9 µM]
Cc1cc(S(=O)(=O)ON2C(=O)c3ccccc3C2=O)ccc1F	nt	nt	-4%
O=C(NCC(c1cccnc1)N1CCc2ccccc2C1)C(=O)Nc1cccc(Cl)c1 (stereo not given)	-2%	-1%	nt
CCN(CC)c1cc(C)c2cc(NC(=O)/C=C/c3cc(OC)c(OC)c(OC)c3)ccc2n1	3%	-23%	nt
COc1ccc(/C=N/NC(=O)c2cc3c(ccc4ccccc43)o2)c(OC)c1	nt	nt	2%
CN1C(=O)C2(c3ccccc31)N(c1ccc(Br)cc1)C(=O)CS2(=O)=O (stereo not given)	10µM*	-1%	nt
C/C(=N/O)[C@@H]1C[C@H](CC(=O)O)C1(C)C	8%	3%	nt
COc1ccc(-c2coc3ccc(OC4OC(COC(C)=O)C(OC(C)=O)C(OC(C)=O)C4OC(C)=O)cc3c2=O)cc1 (stereo not given)	109%	-1%	3%
COc1cc(-c2noc(-c3ccc(N(C)C)c([N+](=O)[O-])c3)n2)cc(OC)c1OC	25µM*	-7%	nt
O=C(CNC(=O)/C(=C\c1ccc(F)cc1)NC(=O)c1ccccc1)OCc1ccccc1	?	18µM*	-1%
SMILES	Cruzain inh noDet	Cruzain inh Det	FBPA Giardia inh
Cc1c(/C=C2\SC(=O)N(CC(=O)Nc3ccc4c(c3)OCO4)C2=O)c2ccccc2n1C	?	-6%	2%
COc1cccc2sc(Nc3nnc(-c4ccccc4Cl)o3)nc12	?	1%	?
CC(=O)Nc1ccc(S(=O)(=O)N(C)c2ccccc2)cc1	-7%	3%	2%
Cc1ccccc1OCC(=O)NCCc1nc2ccccc2[nH]1	3.2µM*	5µM*	-15%
O=C(O)[C@H]1[O][Sb][O][C@@H](C(=O)O)C1O (stereo not given in full)	3%	6%	nt
CCn1c(=O)c(C(=O)CN(C)Cc2ccc(F)cc2)c(N)n(Cc2ccccc2)c1=O	nt	nt	3%
NCCSC[C@H](N)C(=O)O	6%	-1%	nt
CCc1nn2c(N)c(/C=C3\C=Nc4ccccc43)c(=O)nc2s1	?	-8%	5%
CN(C)CCn1c(=O)n(Cc2ccco2)c(=O)c2c3c(sc21)CCCCC3	5%	5%	-2%
CCCNC(=O)c1ccc2nc(-c3ccccc3)c(-c3ccccc3)nc2c1	?	-9%	-3%
COc1ccc(C(=O)c2ccc(Cl)cc2)cc1	6%	-3%	3%
CCOC(=O)CCc1nc2ccccc2[nH]1	-1%	-5%	-4%
O=C(NCC(c1cccnc1)N1CCc2ccccc21)c1ccc(F)cc1 (stereo not given)	17%	-8%	nt
c1ccc2[nH]c(CSc3nnc(-c4ccncc4)o3)nc2c1	13µM*	-20%	-5%
CCc1ccc(/C=C(\Cl)c2nc3cc(Cl)ccc3c(=O)[nH]2)cc1	10µM*	0%	1%
CC(CNc1nc2ccccc2c2nc(-c3ccccc3)nn12)c1ccccc1 (stereo not given)	0%	5%	nt
CC1/C=C/C=C/C=C/C=C/C=C/C=C/C=C/C(OC2OC(C)C(O)C(N)C2O)CC2O[C@@](O)(CC(O)CC(O)C(O)CCC(O)CC(O)CC(=O)OC(C)[C@H](C)C1O)CC(O)C2C(=O)O (stereo not given in full)	?	-13%	-27%
NC(=O)c1c(NC(=O)c2ccc(S(=O)(=O)N(CCCl)CCCl)cc2)sc2c1CCCCC2	4µM*	1%	-1%
Oc1ccc2c(ccc3[nH]cnc32)c1	nt	nt	-13%
O=C(Nc1cccnc1Cl)c1cc(-c2ccc(F)cc2)on1	nt	nt	5%
O=C(NC1CCCCC1)c1ccc2c(c1)N(Cc1ccccc1Cl)C(=O)c1ccccc1S2	10µM*	2%	nt
CC1=NN(c2nc(-c3ccc(Cl)cc3)cs2)C(=O)C1	7.9µM*	-19%	29%
Cc1ccccc1-n1c(-c2ccncc2)n[nH]c1=S	7%	-8%	?
C[C@H](N)C(=O)N[C@@H](Cc1ccc(F)cc1)C(=O)N[C@@H](CCCN=C(N)N)C(=O)N[C@@H](CC1CCCCC1)C(=O)N[C@@H](CCCCN=C(N)N)C(=O)N[C@@H](Cc1ccc(O)cc1)C(N)=O	nt	nt	3%
COc1ccc(/C=C/C(=O)Nc2ccc(-c3nnc4n3CCCCC4)cc2)c(OC)c1	-27%	14µM*	9%
SMILES	Cruzain inh noDet	Cruzain inh Det	FBPA Giardia inh
COC(=O)c1ccc2c(c1)N(CC(=O)Nc1cccc(Cl)c1C)C(=O)c1ccccc1S2	10%	-2%	nt
CNC(=S)NCCCCc1cnc[nH]1	nt	nt	11µM*
O=C(OCc1ccccc1)[C@@H]1COC(c2ccc(Br)cc2)=N1	1%	1%	-1%[89.2 µM]
CC(C)CN(CC(C)C)c1nnc(NC(=O)Nc2cccc(C(F)(F)F)c2)s1	?	-8%	nt
Cc1ccc(C2C3=C(CC(C)(C)CC3=O)NC3=C2C(=O)c2ccccc23)cc1 (stereo not given)	0%	-3%	-15%
COc1cc(-c2nc(-c3ccc(NC(=O)c4ccc5c(c4)OCO5)cc3)no2)cc(OC)c1OC	?	-3%	-1%
Brc1cccc(CSc2nnc(-c3ccncc3)o2)c1	nt	nt	4%
COc1ccc(/C=N/Nc2nnc(C)n2N)cc1OC	nt	nt	22µM*
O=C(CNc1cc(S(=O)(=O)N2CCCC2)ccc1OCC(F)(F)F)Nc1ccc(SC(F)F)cc1	16µM*	-8%	-8%
